# In the library only some 7.3% were active in any assay of this set; here they are far more common.
# HCMV antiviral: inhibitors of human cytomegalovirus; HFF cells, HCMV-luciferase reporter, 72 h; hits give low values; activity change, negative = inhibition, % at 57.5 µM; hit rate 4.5% among 410,000; in the data active means activity change below about -60%; inconclusive means no clear call, values can overlap the other calls; inactive means above about -39%
#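 Luciferase read-out from HCMV-luciferase-infected HFFs (MOI 1 PFU/cell) 72 h post infection at 37C; compounds added after 16 h cell attachment; activity normalized between buffer-only basal and Salinomycin (10uM) inhibitor controls.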
# FMDV antiviral: blocks foot and mouth disease virus; hit rate 1.2% among 410,000; FMDV antiviral cell-based qHTS; Potency, µM (series often up to 57.9 µM), for the others: top-dose activity change, negative = inhibition, actives largely listed as inhibitors; AID 1159524; calls by dose curve; tested in HEK293T cells; further: read-out not given here; potency means the concentration at half of the fitted maximal effect; nearly all actives have a fitted effect of over 45% in size
# AmpC inh no detg: inhibitors of E. coli AmpC beta-lactamase without detergent | P00811 | AmpC nitrocefin hydrolysis, absorbance 480 nm, 0.0001% Triton | Potency, µM (highest dose often 57.1 µM), inactives show at the highest dose activity change, negative = inhibition, hits mostly inhibitors | hit rate 0.52% among 330,000 | AID 485341;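 further: potency means the concentration at half of the fitted maximal effect; plate controls were no compound for no effect and no enzyme for full effect; nearly all actives have a fitted effect of over 20% in size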
# Target sequence (P00811 whole entry, looked up): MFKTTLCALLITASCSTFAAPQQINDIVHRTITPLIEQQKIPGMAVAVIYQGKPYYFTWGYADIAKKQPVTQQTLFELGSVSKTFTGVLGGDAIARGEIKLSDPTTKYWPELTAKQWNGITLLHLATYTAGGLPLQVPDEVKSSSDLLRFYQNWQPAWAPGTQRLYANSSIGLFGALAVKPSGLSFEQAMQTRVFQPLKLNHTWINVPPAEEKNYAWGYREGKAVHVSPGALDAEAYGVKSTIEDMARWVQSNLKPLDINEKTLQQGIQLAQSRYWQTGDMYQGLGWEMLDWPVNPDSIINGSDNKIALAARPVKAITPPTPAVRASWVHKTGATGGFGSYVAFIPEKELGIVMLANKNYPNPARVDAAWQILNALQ
#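 20 mM phosphate pH 7.0 + 0.01% (detergent screen) or 0.0001% Triton X-100; 5.3 nM AmpC reagent; cpd preinc 15 min RT; nitrocefin (800 uM stock) to start; A480 q20 s × 4 min; Activity was normalised to no-enzyme and no-compound control wells.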
# AmpC detergent: blocks E. coli AmpC beta-lactamase in detergent assay. AID 485294. AmpC hydrolysis of nitrocefin, absorbance 480 nm, 0.01% Triton. P00811. Potency, µM (highest dose often 114 µM), for the others: at the highest dose activity change, negative = inhibition, hits mostly inhibitors. hit rate 0.041% among 370,000;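 further: potency means the concentration at half of the fitted maximal effect; 0% = no-compound wells and -100% = no-enzyme wells; nearly all actives have a fitted effect of over 25% in size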
#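 AmpC (5.3 nM in the dispensed reagent) in 20 mM phosphate pH 7.0 with 0.01% (detergent screen) or 0.0001% Triton X-100 was preincubated with compounds for 15 min at room temperature. Nitrocefin was then added from an 800 uM solution, and hydrolysis was followed at 480 nm.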
# HCV inhibitor: inhibitors of hepatitis C virus infection. Huh7.5.1 HCVcc-Cre infection, luciferase reporter, 44 h. Potency, µM (top dose mostly 41.8 µM), for the others: top-dose activity change, negative = inhibition, actives largely listed as inhibitors. hit rate 3.4% among 340,000. AID 651820; further: potency means the concentration at half of the fitted maximal effect
#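 Reporter virus HCVcc-Cre (~0.5 moi) infects cells exposed to compound; seeding density 1,000 cells/well with 4 h settling beforehand. Luminescence, 15 sec read, taken 44 h post-infection following a 15 min RT substrate incubation.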
# * = called active by the depositor; ? = inconclusive; · = no result shown; + = active, no number; ! = not active in a repeat; [ ] = remark or other dose. Unless noted, the call rests on the fitted dose curve; in most records, active means well fitted curve in the direction sought with a large enough effect; inconclusive means small, poorly fitted or top-dose-only effect, or another doubt; inactive means no such curve, though single readings can be large; an effect the other way counts as inactive or inconclusive. Unless noted, on the % scale 0 is the no-effect control and ±100 the full control effect.
SMILES,HCMV antiviral,FMDV antiviral,AmpC inh no detg,AmpC detergent,HCV inhibitor
Cc1cc(Cn2nnc3ccccc32)c(O)c(C(C)(C)C)c1,-20.0,16.1%,-16.8%,3.2%,10µM*
COCCn1c(SCC(=O)/C=C2\N(C)c3ccccc3C2(C)C)nnc1-c1ccncc1,-74.5*,?,125.8%,-4.2%,?
Cn1cc(/C=C(\C#N)C(=O)Nc2ncc(Cc3cccc(Cl)c3)s2)c2ccccc21,·,·,-9.4%,2.3%,-17.2%
COC(=O)C1=C(c2ccc(S(C)(=O)=O)cc2)C[C@@H]2CC[C@H]1N2C(=O)NCc1ccc(F)cc1,-62.9*,-16.2%,·,·,?
CCOc1ccc(Cl)cc1CSc1ncn[nH]1,-67.7*,-24.9%,-25.0%,-1.7%,?
Cc1[nH]nc(-c2ccc(OCc3cnn(-c4ccccc4)c3)cc2O)c1Oc1ccc(F)cc1,-75.8*,-23.1%,-43.9%,-2.8%,?
Cc1c(C(=O)Nc2c(N)nc(SCC(=O)NCC3CCCO3)[nH]c2=O)cccc1[N+](=O)[O-] (stereo not drawn),-34.0,-2.2%,-0.1%,-3.6%,25.0%
COC(=O)c1cc(OC)c(OC)cc1NC(=O)c1cccc(C)c1,?,-13.2%,-1.4%,5.1%,?
COc1ccc(CCn2c(=O)[nH]c3cc(C(=O)N4CCN(c5ccccc5)CC4)ccc3c2=O)cc1OC,-19.6,15.8µM*,-11.3%,-3.7%,?
COc1ccc(S(=O)(=O)N(Cc2ccccc2)Cc2nc3ccccc3c(=O)[nH]2)cc1,-99.8*,-6.9%,-3.2%,-14.2%,?
Cc1ccc(OCc2nnc(SCC(=O)Nc3cc(C)on3)n2C)cc1,-10.1,-12.7%,-19.5%,-4.1%,0.0%
CC(=O)Oc1cccc2c1C(=O)c1c(OC(C)=O)cc(C(=O)O)cc1C2=O,-3.4,?,-16.3%,3.0%,7.08µM*
C/C(=C\c1ccc(N)cc1)c1nc2ccccc2[nH]1,2.2,46.8%,-33.2%,-20.0%,-17.5%
COc1cccc(NC(=O)Cn2c(=O)n(-c3ccccc3)c(=O)c3ccc(C(=O)NCc4ccc5c(c4)OCO5)cc32)c1,-39.8,21.1%,·,-3.4%,·
CCCCCCn1c(N)c(C(=O)NCCN2CCOCC2)c2nc3ccccc3nc21,-19.5,11.2µM*,393.4%,?,?
COCc1ccc(CN2CCC(C(=O)Nc3cccc(-c4cccc(Cl)c4)c3)CC2)o1,41.7,?,253.7%,0.9%,10µM*
CC(C)C[C@H]1CN(CCCC[C@H]2CNC(=O)C(=O)N2CC2CCCCC2)C(=O)C(=O)N1CCC1CCCCC1,19.7,?,·,·,·
COc1ccc(C2=NCC(C)n3c2c2ccc(OC)cc2[n+]3[O-])cc1 (stereo not drawn),33.5,·,·,·,·
COc1ccc(OC)c2c1sc(=NC(=O)c1ccco1)n2C,-5.9,-23.2%,-36.6%,?,7.94µM*
COC(=O)c1cc(-c2ccc(NC(C)=O)cc2)nc2ccccc12,-68.1*,-9.0%,68.0%,-0.3%,?
CC(=O)c1cccc(NC(=S)NCCC2=CCCCC2)c1,?,-0.1%,-30.3%,?,11.2µM*
N#Cc1ccccc1NC(=O)Cn1cnc2onc(-c3cccc(F)c3)c2c1=O,10.2,0.0%,·,17.9%,·
COc1cccc(NC(=O)C(OC(=O)c2cnc(C)cn2)c2ccccc2)c1 (stereo not drawn),-6.2,23.2%,-50.7%,0.0%,-3.5%
O=C(CN1C(=O)COc2ccc(S(=O)(=O)Nc3ccccc3)cc21)NCc1ccccc1Cl,-105.5*,8.7%,·,21.5%,·
O=c1c2ccccc2nc(/C=C/c2ccc(O)cc2)n1-c1ccc(O)cc1,-19.3,-18.9%,-32.3%,-7.0%,?
SMILES,HCMV antiviral,FMDV antiviral,AmpC inh no detg,AmpC detergent,HCV inhibitor
COc1cc(CC(=O)OCC(=O)c2ccc3c(c2)OCCO3)cc(OC)c1OC,-71.3*,-12.5%,-1.6%,-3.1%,?
Cc1ccccc1OCc1nnc(SCC(=O)Nc2ccc3nc(SCC(=O)NC(C)(C)C)sc3c2)n1C,-18.0,35.5µM*,-19.6%,-5.6%,?
O=C(CSc1cccc2cccnc12)N1CCCC1,?,?,-15.8%,-1.5%,0.708µM*
CCc1nc2c(OCc3cccc(Cl)c3)cccn2c1N(C)C(=O)c1ccc(C)cc1,-5.9,·,·,·,·
Cc1nc(N2CCN(Cc3ccccc3)CC2)nc2c1C(=O)CCC2,-97.0*,25.1µM*,52.9%,6.1%,?
O=C(Nc1ccccc1)Nc1ncc(C(F)(F)F)cc1Cl,-29.7,-8.5%,·,·,·
O=c1c2ccccc2sn1-c1ccc(Cl)cc1Cl,-94.5*,-23.1%,·,·,·
CCOC(=O)c1c(C)[nH]c(C)c1S(=O)(=O)N1CCC(C(=O)Nc2ccccc2CC)CC1,-7.4,3.4%,·,2.8%,·
CCOC(=O)c1cc(-c2ccccc2)nc2nc(N(CC)CC)sc12,-90.5*,-24.9%,138.5%,-11.3%,14.1µM*
CCCNC(=O)N1CC(=O)N2[C@H](CO)[C@@H](c3ccc(Br)cc3)[C@@H]2C1,7.8,·,·,·,·
Cc1cccc(-n2cc[nH]c2=S)c1C,-69.0*,-13.5%,-6.0%,-0.8%,2.6%
Oc1ccc(CN2CCN(Cc3ccccc3)CC2)c2cccnc12,52.0,-7.5%,-15.8%,-5.4%,10µM*
CCOC(=O)c1c(C)nc2c(c1-c1ccccc1)C(=O)c1ccccc1-2,-101.0*,6.6%,76.3%,5.4%,?
O=c1[nH]c(SCc2ccc(OC(F)(F)F)cc2)nc2c1CCC2,-10.4,-7.2%,·,·,·
O=C(Nn1c(C2CCCCC2)nc2ccccc2c1=O)c1ccc([N+](=O)[O-])cc1Cl,?,-23.9%,14.1µM*,-9.8%,7.4%
Cc1cc(C)cc(NC(=O)c2ccc([N+](=O)[O-])o2)c1,-34.2,-6.4%,-21.6%,-18.1%,?
COc1cc(C(=O)ON=C2C=C(C)C(=O)C(C)=C2)cc(OC)c1OC,-62.1*,-15.9%,-18.5%,?,16.8%
C#CCN1CC(=O)N(COC(=O)C2C(C=C(C)C)C2(C)C)C1=O (stereo not drawn),-19.4,·,·,·,·
CC(=O)c1ccc(NC(=O)CSc2nc(-c3ccc(C)cc3)nc3c2c(=O)n(C)c(=O)n3C)cc1,3.0,-27.4%,·,10.2%,·
CCCOc1ccc(C(=O)Nc2cccc(-c3nc4ccccc4[nH]3)c2)cc1,-87.8*,?,·,2.5%,·
CCOC(=O)c1ccc2c(c1)sc(=NC(=O)c1ccco1)n2CCOC,-68.1*,4.8%,-24.3%,?,-11.4%
COc1cccc(CN(C)C(=O)c2cc(-c3ccc(F)cc3)nc3ccccc23)c1,·,-27.0%,-0.8%,3.7%,31.6µM*
O=C(NCCc1cn2ccccc2n1)c1cc(COc2ccc3ncccc3c2)on1,-75.7*,11.2µM*,-4.6%,6.5%,2.51µM*

# Compound activity from PubChem.
